PubChem BioAssay AID504408 (Broad Institute, 2011)
Hit rate of the full screen: of about 300,000 compounds, about 5,200 (1.7%) were called active.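 How the source made its calls: active means mean replicate activation of at least 50% with a set share of replicates each reaching 50%; inconclusive means only one of those two conditions met; inactive means mean below 50% and too few replicates reaching it.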 Many of the other results were omitted from the sample, so actives are more common in it than they were.

Test: HSF-1 response element luciferase induction – NIH3T3-HGL cells, MG132 stress, luminescence, single point, primary screen (AID 504408);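 further: 0% = median of the neutral control wells and 100% = twice that signal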
Details: NIH3T3-HGL HSF-1 luciferase reporter, MG132, 8 h; at 9 µM; hits give high values; 100% = twice DMSO control signal

Structure (SMILES) | activation
Cc1ccc(S(=O)(=O)N(CC(=O)N2CCc3ccccc3C2)c2cccc(Cl)c2)cc1 | 13% (inactive)
Cc1ccc(N2CC(C(=O)N3CCC4(CC3)CC(=O)c3ccccc3O4)CC2=O)cc1C (stereo not given) | -2.34% (inactive)
COc1ccc(-c2csc(-c3cccs3)n2)cc1OC | 19.1% (inactive)
CC(C)C(=O)OCC(=O)Nc1ccc2c(c1)CCC2 | 41.4% (inactive)
COc1cc(SC)ccc1C(=O)Nc1cc(C)ccn1 | 55.7% (active)
Cc1ccccc1Nc1nnc(C)c(=O)[nH]1 | 54.6% (active)
CC(C)CCNC(=O)c1ccc2c(Cl)c3c(nc2c1)CCC3 | -56.3% (inactive)
COc1ccccc1NC(=O)COC(=O)c1ccccc1SCC(=O)N1CCCC1 | -2.69% (inactive)
CCOC(=O)N1CCN(Cc2nc3cc(NC(C)=O)ccc3n2C)CC1 | -12.5% (inactive)
CCCCOc1ccc(CSC(=N)N)cc1[N+](=O)[O-] | -29.6% (inactive)
COC(=O)c1c(C)oc2ccc(N(C(=O)Oc3ccccc3)S(=O)(=O)c3ccccc3)cc12 | 74.4% (active)
Cc1ccc(S(=O)(=O)NC(C)C(=O)NCc2ccc(Cl)cc2)cc1 (stereo not given) | 0.844% (inactive)
CCC(c1nnnn1Cc1ccco1)N(CCc1ccccc1)Cc1cc2ccc(OC)cc2[nH]c1=O (stereo not given) | 9.84% (inactive)
COc1cc(C2C(C(=O)c3cccs3)=C(O)C(=O)N2CCN2CCOCC2)ccc1OCCC(C)C (stereo not given) | -4.43% (inactive)
COc1ccc(C(=O)NCC(c2ccco2)N2CCc3ccccc32)cc1OC (stereo not given) | 2.97% (inactive)
CCC(C)N(C(=O)CSc1ncnc2c1cnn2-c1ccccc1)C1CCS(=O)(=O)C1 (stereo not given) | -5.54% (inactive)
COc1ccc(Cl)cc1NC(=O)CCN1CCOCC1 | -5.06% (inactive)
O=C(COC(=O)c1cccc(Cl)c1)Nc1ccc2[nH]c(=O)[nH]c2c1 | 9.55% (inactive)
Cc1ccc(NC(=O)c2cc3ccccc3o2)cc1 | 51.6% (active)
N#C/C(=C(\O)CCl)c1nnc2n1CCCCC2 | -4.83% (inactive)
CCc1c(C)sc(NC(=O)c2cccs2)c1C(N)=O | 39.5% (inactive)
COc1ccc(C2CC(c3cccs3)=NN2c2ccc(F)cc2)cc1OC (stereo not given) | 22.9% (inactive)
COc1ccc(C(=O)OCC(=O)Nc2ccc3[nH]c(=O)[nH]c3c2)c(OC)c1OC | 29.4% (inactive)

Structure (SMILES) | activation
CCOC(=O)N1CCN(C(=O)c2ccc3c(c2)N(Cc2ccc(C)cc2)CCS3)CC1 | 9.82% (inactive)
O=C(CC1SC(N2CCCC2)=NC1=O)Nc1ccc(C(=O)NCCc2ccc(F)cc2)cc1 (stereo not given) | -12% (inactive)
COc1cc2ccccc2cc1C(=O)Nc1nc(C)c(C(C)=O)s1 | 23.8% (inactive)
Cc1ccc(-c2cn3cc([N+](=O)[O-])ccc3n2)cc1 | 29.6% (inactive)
CCC(=O)Nc1ccc(C(=O)Nc2cccc(OC)c2)cc1 | 11.2% (inactive)
CC(C)(C)C(=O)COC(=O)c1cc(S(=O)(=O)N2CCCCC2)ccc1N1CCOCC1 | -1.57% (inactive)
O=C(Cc1ccccc1)NCc1ccc(F)cc1 | 20.9% (inactive)
CCOc1cc(/C=C/c2nc3ccccc3c(=O)[nH]2)cc(Br)c1OC | 14.8% (inactive)
COc1ccccc1CNS(=O)(=O)c1cc2c3c(c1)CCC(=O)N3CCC2 | 14.6% (inactive)
COc1ccc2c(c1OC)C(=O)OC2Nc1nc(-c2ccccc2)cs1 (stereo not given) | 139% (active)
CCc1ccc(N(CC(=O)Nc2sc3c(c2C(=O)OC)CCCC3)S(C)(=O)=O)cc1 | 59.7% (active)
COCCN(C(=O)COC(=O)Cc1cccc(OC)c1)c1c(N)n(Cc2ccccc2)c(=O)[nH]c1=O | 2.54% (inactive)
O=C(Cc1nc2ccccc2[nH]c1=O)c1ccc(Cl)cc1 | 74.3% (active)
O=C(NC1CCCCC1)c1cc(C2CC2)on1 | 24.7% (inactive)
COC(=O)CN1C(=S)N(c2ccccc2)C(=O)C1CC(=O)Nc1ccc(Cl)cc1 (stereo not given) | 4.42% (inactive)
CCOc1ccc(C(=O)CCC(=O)NC2=NCCS2)cc1 | 12.7% (inactive)
O=C(CSc1nnc2scc(-c3ccc(F)cc3)n12)NCc1ccco1 | -1.83% (inactive)
Cc1ccc2c(=O)cc(C(=O)NCCc3ccc(S(N)(=O)=O)cc3)oc2c1C | 62.8% (active)
COc1cc(-c2nnc(NC(=O)C3=COCCO3)o2)cc(OC)c1OC | -3.05% (inactive)
CCC(CC)c1nnc(NC(=O)C2=COCCO2)s1 | 13.8% (inactive)
Cc1ccc(OCC(=O)Nc2ccc(N3CCN(C(=O)c4ccco4)CC3)cc2)c(C)c1 | 67.8% (active)
COc1ccc(-n2nnnc2CNC(=O)c2ccc3ccccc3c2)cc1 | 3.44% (inactive)
